Test results reported in PubChem BioAssay.

Target: Nuclear receptor coactivator 1 (Homo sapiens) (UniProt Q15788)
Test: NCOA1 GAL4-fusion reporter inhibition – cell-based, luminescence, quadruplicate, confirmation (AID 588820);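 also: 0% = DMSO wells and 100% = gossypol 36 µM treated wells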
Conditions: HEK293 GAL4-SRC1 luciferase reporter, at 3.6 µM, active compounds read high;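 active = mean inhibition above 46.68%, the untreated control wells mean plus 3 SD; inactive = the rest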

Chain of Nuclear receptor coactivator 1 (Homo sapiens) (Q15788 whole entry, looked up, the tested form may be a part): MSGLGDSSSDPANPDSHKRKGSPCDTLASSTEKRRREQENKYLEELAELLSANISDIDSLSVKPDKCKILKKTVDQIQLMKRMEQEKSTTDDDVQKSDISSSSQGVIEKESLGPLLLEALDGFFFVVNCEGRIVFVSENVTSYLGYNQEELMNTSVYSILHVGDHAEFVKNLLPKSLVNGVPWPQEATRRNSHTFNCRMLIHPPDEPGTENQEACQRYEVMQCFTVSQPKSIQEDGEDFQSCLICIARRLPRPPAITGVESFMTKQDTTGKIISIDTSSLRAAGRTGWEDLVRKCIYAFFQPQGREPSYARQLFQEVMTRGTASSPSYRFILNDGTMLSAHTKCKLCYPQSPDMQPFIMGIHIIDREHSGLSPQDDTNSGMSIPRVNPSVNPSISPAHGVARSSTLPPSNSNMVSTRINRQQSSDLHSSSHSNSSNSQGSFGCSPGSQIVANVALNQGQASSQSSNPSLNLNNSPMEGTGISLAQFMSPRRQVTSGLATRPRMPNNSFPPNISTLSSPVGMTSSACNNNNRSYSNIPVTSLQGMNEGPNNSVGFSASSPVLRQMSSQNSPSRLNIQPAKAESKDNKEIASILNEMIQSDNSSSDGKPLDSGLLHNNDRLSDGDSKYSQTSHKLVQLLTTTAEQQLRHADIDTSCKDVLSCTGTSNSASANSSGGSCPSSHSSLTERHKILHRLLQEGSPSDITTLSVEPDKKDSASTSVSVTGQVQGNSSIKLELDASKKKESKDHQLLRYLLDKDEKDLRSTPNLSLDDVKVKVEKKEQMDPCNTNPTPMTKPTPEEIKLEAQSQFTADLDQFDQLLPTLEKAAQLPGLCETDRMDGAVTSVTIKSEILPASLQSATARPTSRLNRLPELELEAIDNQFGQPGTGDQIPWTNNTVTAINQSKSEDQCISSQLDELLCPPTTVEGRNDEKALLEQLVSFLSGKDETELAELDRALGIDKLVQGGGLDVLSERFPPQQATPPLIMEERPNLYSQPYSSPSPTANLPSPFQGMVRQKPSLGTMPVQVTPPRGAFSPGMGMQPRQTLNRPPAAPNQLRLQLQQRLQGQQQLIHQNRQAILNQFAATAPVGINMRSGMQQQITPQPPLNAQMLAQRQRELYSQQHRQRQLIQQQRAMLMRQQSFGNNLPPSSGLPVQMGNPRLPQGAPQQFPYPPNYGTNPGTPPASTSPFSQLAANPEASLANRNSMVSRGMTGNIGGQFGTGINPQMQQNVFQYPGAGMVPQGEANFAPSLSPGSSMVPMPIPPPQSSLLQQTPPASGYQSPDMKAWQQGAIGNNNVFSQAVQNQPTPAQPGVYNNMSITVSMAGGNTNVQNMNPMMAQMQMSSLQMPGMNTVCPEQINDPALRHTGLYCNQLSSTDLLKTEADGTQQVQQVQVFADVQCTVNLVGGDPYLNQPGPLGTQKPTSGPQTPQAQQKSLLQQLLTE

inhibition, inactive:
CCC(C(=O)OCC(=O)Nc1cc(Cl)cc(Cl)c1)c1ccccc1 (stereo not given) -0.98%, CC1(C)CC(=O)c2sc(N)nc2C1 -9.15%, Cc1ccc(-n2ccc(-c3nn(-c4ccccc4)ccc3=O)n2)cc1 6.13%, Cc1cc(C)cc(C(=O)Nc2cccc(NC(=O)c3ccco3)c2)c1 -11.1%, COc1ccc(S(=O)(=O)N2CCCCCC2)cc1C(=O)N(C)CCOc1ccccc1 5.04%, Cc1noc(C)c1COC(=O)CCN1c2ccccc2Sc2ccccc21 0.23%, CCOC(=O)C1=C(COC(=O)/C=C/c2ccc(OC)c(OC)c2)NC(=O)NC1C (stereo not given) -16.4%, CCCCCOC(=O)C1=C(C)NC(=O)NC1c1ccc([N+](=O)[O-])cc1 (stereo not given) -6.01%, CCCCCC(=O)N1CCN(S(=O)(=O)c2ccc3c(c2)OCCO3)CC1 -2.33%, N#CC1(NC(=O)CSc2nnc(-c3ccccc3F)o2)CCCCC1 -24.1%, COc1ccc(-c2csc(NC(=O)c3ccccc3NS(=O)(=O)c3ccc(C)cc3)n2)cc1 19.3%, COc1cc(C(C)=O)ccc1OCC(=O)Nc1ccccc1N1CCCCC1 9.15%, CC(=O)c1cn(CC(=O)Nc2cccc(C)c2C)c2ccccc12 -15.8%, O=C(Nc1ccc(Cc2ccncc2)cc1)c1ccc(S(=O)(=O)N2CCOCC2)cc1 -12.7%, CC(CC(=O)Nc1ccc(Cl)c(S(=O)(=O)N2CCOCC2)c1)c1ccccc1 (stereo not given) 1.13%
